Reference: the supplement of paper PMC6555819

Experiments:
Assay in all cases: PBM binding z-score (relative to random genomic background probes); higher = stronger binding; sequences stand for … in GC…GCGATTGACAGCGTAGAATGAAGG
[1] = test system: PPARg:RXRa DBDmut IVT, anti-RXR (DBD mutation: RXRa K156A/R161A, NR concentration 270 nM, RXRa partner concentration 90 nM)
Outline: (§1)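 Binding z-scores were set against random background probes. The data came from custom Agilent 4×180K protein-binding microarrays carrying double-stranded probes with 34-nt variable regions, incubated 1 h with ligand-free nuclear receptor dimers. Partner-specific antibodies detected binding, and scanned fluorescence was regression-normalized.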

[2] = test system: PPARg:RXRa IVT, anti-PPARg (NR concentration 270 nM, RXRa partner concentration 90 nM)
Outline: as §1

[3] = test system: PPARg DBDmut:RXRa IVT, anti-PPARg (DBD mutation: PPARg1 K132A/R137A, NR concentration 270 nM, RXRa partner concentration 90 nM)
Outline: as §1

[4] = test system: PPARg DBDmut IVT, anti-PPARg (DBD mutation: PPARg1 K132A/R137A, NR concentration 270 nM)
Outline: as §1

[5] = test system: PPARg homodimer (NR concentration 180 nM)
Outline: as §1

[6] = test system: PXR:RXRa (NR concentration 270 nM, RXRa partner concentration 90 nM)
Outline: as §1

[7] = test system: PXR homodimer (NR concentration 270 nM)
Outline: as §1

[8] = test system: RARa:RXR (NR concentration 270 nM, RXRa partner concentration 90 nM)
Outline: as §1

[9] = test system: RARa homodimer (NR concentration 270 nM)
Outline: as §1

[10] = test system: RARb:RXRa (NR concentration 270 nM, RXRa partner concentration 90 nM)
Outline: as §1

[11] = test system: RARb homodimer (NR concentration 270 nM)
Outline: as §1

[12] = test system: RARg:RXRa (NR concentration 270 nM, RXRa partner concentration 90 nM)
Outline: as §1

[13] = test system: RARg homodimer (NR concentration 270 nM)
Outline: as §1

[14] = test system: RXRa DBDmut IVT, anti-RXR (DBD mutation: RXRa K156A/R161A, NR concentration 90 nM)
Outline: as §1

[15] = test system: RXRa homodimer (NR concentration 180 nM)
Outline: as §1

[16] = test system: THRa:RXRa (NR concentration 90 nM, RXRa partner concentration 90 nM)
Outline: as §1

[17] = test system: THRa homodimer (NR concentration 90 nM)
Outline: as §1

[18] = test system: VDR:RXRa (NR concentration 270 nM, RXRa partner concentration 90 nM)
Outline: as §1

[19] = test system: VDR homodimer (NR concentration 270 nM)
Outline: as §1

| Sequence | PBM binding z-score [1] | PBM binding z-score [2] | PBM binding z-score [3] | PBM binding z-score [4] | PBM binding z-score [5] | PBM binding z-score [6] | PBM binding z-score [7] | PBM binding z-score [8] | PBM binding z-score [9] | PBM binding z-score [10] | PBM binding z-score [11] | PBM binding z-score [12] | PBM binding z-score [13] | PBM binding z-score [14] | PBM binding z-score [15] | PBM binding z-score [16] | PBM binding z-score [17] | PBM binding z-score [18] | PBM binding z-score [19] |
| --- | --- | --- | --- | --- | --- | --- | --- | --- | --- | --- | --- | --- | --- | --- | --- | --- | --- | --- | --- |
| CAAACTACGTCACCGGAAGGTCAAAGTCCGCATG | 0.517 | 1.61 | 0.449 | 1.03 | 2.68 | 3.83 | 1.39 | 4.14 | 1.23 | 3.3 | 4.23 | 4.01 | 2.91 | 0.765 | 3.55 | 2.88 | 1.47 | 3.23 | 2.03 |
| AGAACGAGGGTAATGAGTTGATAGCACGGGTGGC | 1.74 | 1.31 | -0.702 | -0.588 | -0.465 | 0.134 | 1.17 | -0.279 | -0.76 | 0.509 | -0.134 | 0.312 | 0.371 | 0.405 | 0.5 | -0.0331 | -0.615 | 3.47 | 1.53 |
| CCTCGGAGGACCACAGGAGGTCAGAGCTGCCAGA | -0.849 | -0.16 | -0.752 | -1.46 | 1.3 | 2.22 | 0.21 | 2.45 | 0.245 | 2.18 | 3.17 | 2.2 | 2.01 | -0.446 | 1.85 | 2.76 | 0.73 | 1.43 | 0.746 |
| TCGAGTAGGTTAGGGGTATTCAGAATGGCGTCGA | 2.5 | 2.26 | 0.429 | 0.6 | 0.948 | 0.383 | 0.362 | 0.00419 | 0.176 | 0.589 | 0.614 | 0.141 | -0.12 | 0.297 | 0.649 | 0.317 | 0.194 | 0.154 | 0.305 |
| TCGAGTAGGTTACCAATGGTGCATTCAGCTTTCT | 3.28 | 2.62 | -0.362 | -0.313 | -0.186 | -0.18 | -0.657 | 0.145 | -1.04 | 0.684 | -0.0825 | 0.138 | 0.0849 | 0.244 | 0.365 | -0.118 | -0.617 | 0.228 | -0.499 |
| ATCTCTAGGTAAAAGTTCAGAGAATCCCGAGGAT | 2.03 | 3.83 | 1.22 | 1.3 | 1.38 | 1.99 | 1.55 | 1.76 | 1.49 | 2.5 | 2.16 | 2.02 | 1.97 | 0.853 | 1.87 | 1.24 | -0.00417 | 1.43 | 1.91 |
| CCGACTGGGGCAGAAAGGTTAACATACCATCCGG | 1.78 | 2.39 | -0.202 | -1.36 | 1.53 | 1.19 | -0.126 | 1.95 | 0.0538 | 1.98 | 2.42 | 1.95 | 1.84 | -0.366 | 2 | 1.09 | -0.284 | 1.12 | -0.0953 |
| ATCGAAATGTCGAAGGTGAGTATACCCACCCGAA | -1.11 | 0.391 | 0.818 | 0.244 | -0.161 | -0.253 | -0.511 | 0.116 | -0.269 | 0.495 | -0.167 | 0.233 | 0.587 | -0.753 | 0.434 | -0.023 | -0.43 | -0.0982 | -0.0115 |
| TGAATGAGGTTATAAGATCGGGGAACGTTGCAAA | 1.5 | 1.78 | 1.32 | 0.272 | -0.104 | 0.636 | -0.242 | 1.05 | -0.252 | 1.08 | 0.0926 | 1.17 | 0.891 | 0.942 | 1.77 | 1.76 | 0.158 | 0.904 | 0.395 |
| GAGACTGGGGCAAAGCAGGTTACCATAAGGTTGG | 5.26 | 5.09 | 0.833 | 0.122 | 1.16 | 0.725 | 0.197 | 1.26 | -0.331 | 1.14 | 1.54 | 0.842 | 0.776 | -0.396 | 0.474 | 3.14 | 0.644 | 0.398 | -0.202 |
| CAAACTAGGTTACAGAGGTCAAAGTCCGTGCGTA | 7.75 | 7.64 | 1.98 | 1.29 | 4.38 | 6.32 | 7.32 | 7.03 | 2.06 | 4.44 | 4.97 | 6.01 | 5.51 | 2.53 | 7.1 | 4.14 | 2.24 | 7.06 | 5.09 |
| CGAACGAGGCCATGAGTTGATAGCAAATGCCGAT | 1.62 | 0.713 | -0.17 | -0.886 | 0.125 | -0.17 | -0.294 | 0.133 | -0.191 | 0.941 | 0.354 | 0.599 | 0.821 | 0.851 | 0.328 | 0.837 | -0.151 | 0.155 | 0.777 |
| CGAACTAGGTCATCCAGGACAGAGAATACATTGA | 8.15 | 8.34 | 2.22 | 1.68 | 1.64 | 1.97 | 1.05 | 2.45 | 0.545 | 3.79 | 2.81 | 4.02 | 4.59 | 2.33 | 3.1 | 3.49 | 1.8 | 4.48 | 1.64 |
| CGAACTAGGTCACTGACAGGACAGTGAATAGTAA | 8.19 | 8.43 | 0.923 | 0.583 | 1.33 | 1.1 | -0.168 | 1.94 | -0.0785 | 3.9 | 3.15 | 4.78 | 4.99 | 1.48 | 2.88 | 2.81 | 0.889 | 1.77 | 0.448 |
| CCAACTAGGTCAAAGGTCAAAGTCGAGCCAACCA | 8.37 | 8.87 | 4.39 | 5.12 | 5.23 | 7.1 | 1.86 | 8.64 | 3.1 | 5.72 | 5.33 | 9.03 | 7.43 | 3.14 | 10.2 | 4.82 | 1.79 | 6.81 | 3.47 |
